High-throughput results: PubChem, National Center for Advancing Translational Sciences (NCATS)
The list is not random: actives were taken first. Their share in the collection is about 21%.
Pf growth 96h: P. falciparum growth inhibition at 96 hour, primary screen for plastid delayed-death inhibitors | P. falciparum luciferase reporter growth, 96 h | Potency, µM (titrated, usually from 28.7 µM), usual class: inhibitors | 320,000 compounds, 6.9% hits | AID 504834; active = well fitted inhibition curve with a large enough effect; inconclusive = small, poorly fitted or top-dose-only effect, or another doubt; inactive = no such curve, though single readings can be large or run the other way
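Infected RBCs, 2% Hct / 0.05% parasitemia final; luciferase-reporter P. falciparum; cpd 96 h, 37 C, 5% CO2; luciferase detection reagent; luminescence.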
Shiga inhibitor: Shiga toxin inhibition; Vero cells, Shiga toxin protein synthesis inhibition reporter; inhibition, % at 38.7 µM; 290,000 compounds, 9.2% hits; in the data active = inhibition mostly above about 28%, no sharp cut-off; inactive = mostly below about 43%
NS1 inh: blocks influenza NS1 protein function. AID 2326. Potency, µM (series often up to 46.1 µM). 270,000 compounds, 0.4% hits; also: actives are rising curves; nearly all actives have a fitted effect of over 50% in size
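A cell-based growth assay was used: compounds that relieve NS1-induced slow growth of budding yeast raise OD600. Assay medium was yeast nitrogen base with ammonium sulphate and -URA supplement, pH 6.0, with 2% galactose.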
Cycloheximide cs: affects cycloheximide protein synthesis inhibition readout, counter-screen; 300,000 compounds, 12% hits; max response, %; AID 2314; cell reporter, cycloheximide protein synthesis inhibition counterscreen; in the data active = max response mostly above about 13%, no sharp cut-off; inactive = mostly below about 14%; also: read at 38.3 µM for the half of the compounds with a filed dose
Pf growth 48h: inhibits P. falciparum growth in the first generation, 48 h | Potency, µM (series often up to 28.7 µM), actives largely listed as inhibitors | 310,000 compounds, 5.9% hits | AID 504832 | P. falciparum luciferase growth in erythrocytes, 48 h; active = well fitted inhibition curve with a large enough effect; inconclusive = small, poorly fitted or top-dose-only effect, or another doubt; inactive = no such curve, though single readings can be large or run the other way
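Erythrocytes infected with P. falciparum carrying an integrated firefly luciferase reporter (2% hematocrit, 0.1% parasitemia final) were exposed to compounds in RPMI 1640 with 0.5% Albumax at 37 C, 5% CO2. Growth inhibition was scored as reduced luminescence.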
SARS PLP yeast: SARS-CoV PLP inhibition in yeast. S. cerevisiae expressing SARS-CoV PLpro, growth rescue. Potency, µM (series often up to 32.9 µM), hits mostly activators. 330,000 compounds, 0.19% hits. AID 485353; also: nearly all actives have a fitted effect of over 55% in size
Hits are given with their value; [ ] = dose if it differs, or a comment. Unless noted, calls follow the shape of the full dose curve.

How did O=C1/C(=C/c2cccs2)SC(=S)N1CCCC(=O)N(CCO)c1ccccc1 do in these assays?
Pf growth 96h: inactive; Shiga inhibitor: inactive; NS1 inh: inactive; Cycloheximide cs: inactive; Pf growth 48h: inconclusive; SARS PLP yeast: inactive

How did CCOC(=O)c1cnc2ccc(C(=O)OC)cc2c1NCCN1CCOCC1 do in these assays?
Pf growth 96h: inconclusive; Shiga inhibitor: inactive; NS1 inh: inactive; Cycloheximide cs: inactive; Pf growth 48h: inactive; SARS PLP yeast: inactive

What do the screens show for `CC1(C)N=C(N)N=C(N)N1CCCCc1ccccc1`?
NS1 inh: inactive

What do the screens show for `Cc1ccc(NC(=O)NCCCCc2ccccc2)cc1`?
Pf growth 96h: inactive; Shiga inhibitor: 29; NS1 inh: inactive; Cycloheximide cs: inactive; Pf growth 48h: inactive; SARS PLP yeast: inactive

Results for CN(C(=O)CCc1nc2ccccc2c(=O)[nH]1)C1CCS(=O)(=O)C1 (stereo not drawn) ?
Pf growth 96h: inconclusive; Pf growth 48h: inactive; SARS PLP yeast: inactive

How did CCN(CC(=O)NCc1ccc(F)cc1)C(=O)C1CCN(C(=O)Nc2ccccc2)CC1 do in these assays?
Shiga inhibitor: inactive; NS1 inh: inactive; Cycloheximide cs: 13.1; Pf growth 48h: inactive; SARS PLP yeast: inactive

What do the screens show for `O=C(CC1(CC2=NS(=O)(=O)c3ccccc3N2)CCCC1)NCCc1ccccc1`?
Pf growth 96h: inactive; Shiga inhibitor: inactive; NS1 inh: inactive; Cycloheximide cs: 8.5; Pf growth 48h: inconclusive; SARS PLP yeast: inactive

How did NC(=O)C(c1ccc(Br)cc1)c1ccc(C(=O)c2ccccc2)cc1 (stereo not drawn) do in these assays?
Pf growth 96h: inactive; Shiga inhibitor: inactive; NS1 inh: inactive; Cycloheximide cs: 23; Pf growth 48h: inactive; SARS PLP yeast: inactive

Results for CN(N=Nc1cccc([N+](=O)[O-])c1)c1cccc([N+](=O)[O-])c1 ?
Pf growth 96h: inactive; Shiga inhibitor: 109; Cycloheximide cs: 33; Pf growth 48h: inactive; SARS PLP yeast: inactive

How did Cc1nc(-c2ccncc2)nc(NCCNc2ncccc2C(F)(F)F)c1Cl do in these assays?
Pf growth 96h: inconclusive; Shiga inhibitor: inactive; NS1 inh: inactive; Cycloheximide cs: inactive; Pf growth 48h: 10µM; SARS PLP yeast: inactive

How did CC(C)(C)NC(=O)C(c1ccncc1)N(Cc1cccs1)C(=O)Cn1nnc(-c2cccs2)n1 (stereo not drawn) do in these assays?
Pf growth 96h: inconclusive; Shiga inhibitor: inactive; NS1 inh: inactive; Cycloheximide cs: inactive; Pf growth 48h: 2.94µM; SARS PLP yeast: inactive

Results for N/C(COc1ncn(-c2ccccc2)n1)=N\S(=O)(=O)c1ccc(Cl)cc1Cl ?
Pf growth 96h: inactive; Shiga inhibitor: inactive; NS1 inh: inactive; Cycloheximide cs: inactive; Pf growth 48h: inactive; SARS PLP yeast: inactive

How did CCCC1CC(C(=O)NC(C(C)Cl)C2OC(SC)C(O)C(O)C2O)N(C)C1 (stereo not drawn) do in these assays?
Pf growth 96h: 0.0029µM; Shiga inhibitor: inactive; NS1 inh: inactive; Cycloheximide cs: inactive; Pf growth 48h: 0.0828µM; SARS PLP yeast: inactive

How did COCCNC(=O)CN(C(=O)CCC(=O)Nc1ccccn1)c1ccccc1F do in these assays?
Pf growth 96h: inactive; Shiga inhibitor: inactive; Cycloheximide cs: inactive; Pf growth 48h: inactive; SARS PLP yeast: inactive

Results for O=C1/C(=C/c2ccccn2)COc2ccccc21 ?
Pf growth 96h: inactive; Shiga inhibitor: 78; NS1 inh: inactive; Cycloheximide cs: 27; Pf growth 48h: inactive; SARS PLP yeast: inactive

How did Cc1cc2c(s1)c1cnn(Cc3ccc(C(F)(F)F)cc3F)c(=O)c1n2C do in these assays?
Shiga inhibitor: inactive; Cycloheximide cs: inactive

How did COc1ccc(C)cc1NC(=O)COC(=O)c1c(C)nn(-c2ccccc2)c1C do in these assays?
Pf growth 96h: inactive; Pf growth 48h: inconclusive; SARS PLP yeast: inactive

What do the screens show for `C=C(c1ccccc1Cl)[n+]1ccccc1`?
Pf growth 96h: 1.7µM; NS1 inh: inactive; Cycloheximide cs: inactive; Pf growth 48h: 2.9µM; SARS PLP yeast: inactive

How did COc1ccc(N=Cc2sc(O)c3ccccc23)cc1 do in these assays?
Pf growth 96h: inactive; Shiga inhibitor: 87.2; NS1 inh: inactive; Cycloheximide cs: 66.1; Pf growth 48h: inactive; SARS PLP yeast: inactive

How did COc1ccc(S(=O)(=O)NCc2ccco2)c2ccccc12 do in these assays?
Shiga inhibitor: inactive; NS1 inh: inactive; Cycloheximide cs: inactive; Pf growth 48h: inactive; SARS PLP yeast: inactive

Results for Cc1ccc(NS(=O)(=O)c2cc(OCC(N)=O)c(C)cc2Cl)cc1C ?
Pf growth 96h: inconclusive; Shiga inhibitor: inactive; NS1 inh: inactive; Cycloheximide cs: inactive; Pf growth 48h: 11.7µM; SARS PLP yeast: inactive

What do the screens show for `CN1CCN(C(c2ccccn2)c2cc(Cl)c3cccnc3c2O)CC1` (stereo not drawn)?
Pf growth 96h: inconclusive; Shiga inhibitor: inactive; NS1 inh: inactive; Cycloheximide cs: inactive; Pf growth 48h: 4.7µM; SARS PLP yeast: inactive

How did CCOc1ccc(N(CC(=O)O)S(=O)(=O)c2ccc(OC)c(OC)c2)cc1 do in these assays?
Pf growth 96h: inactive; Shiga inhibitor: inactive; NS1 inh: inactive; Cycloheximide cs: inactive; Pf growth 48h: inactive; SARS PLP yeast: inactive

Results for OCCCNc1ncnc2c1cnn2-c1ccc(Cl)cc1 ?
Pf growth 96h: inactive; Shiga inhibitor: 75.1; NS1 inh: inactive; Cycloheximide cs: 51.8; Pf growth 48h: inactive[0.00184 µM]; SARS PLP yeast: inactive

What do the screens show for `COc1ccc(OC)c(C(=O)COC(=O)c2c(OC)cccc2OC)c1`?
Pf growth 96h: inactive; Shiga inhibitor: inactive; NS1 inh: inactive; Cycloheximide cs: inactive; Pf growth 48h: inactive; SARS PLP yeast: inactive

How did O=C(Cc1ccccc1)Nc1nnc(-c2ccco2)s1 do in these assays?
Pf growth 96h: inconclusive; Shiga inhibitor: 135; NS1 inh: inactive; Cycloheximide cs: 34; Pf growth 48h: inactive; SARS PLP yeast: inactive

How did C=CCNc1nc(N)c([N+](=O)[O-])c(NCc2ccccc2)n1 do in these assays?
Pf growth 96h: inconclusive; Shiga inhibitor: inactive; NS1 inh: inactive; Cycloheximide cs: inactive; Pf growth 48h: inactive; SARS PLP yeast: inactive

What do the screens show for `CN1C(=O)NC(c2cccc(O)c2)C(C(=O)c2cccs2)C1(O)C(F)(F)F` (stereo not drawn)?
Pf growth 96h: inactive; Shiga inhibitor: 84.8; NS1 inh: inactive; Cycloheximide cs: 57.2; Pf growth 48h: inactive; SARS PLP yeast: inactive

What do the screens show for `COc1ccc(-c2cnnc(N/N=C/c3ccc(O)c(O)c3)n2)cc1`?
Pf growth 96h: inactive; Shiga inhibitor: inactive; NS1 inh: inactive; Cycloheximide cs: 30; Pf growth 48h: 1.7µM; SARS PLP yeast: inactive

How did CCCCCCOC(=O)c1ccc(NC(=O)c2cc(OC)c(OC)c(OC)c2Br)cc1 do in these assays?
Shiga inhibitor: inactive; NS1 inh: inconclusive; Cycloheximide cs: inactive; Pf growth 48h: inconclusive; SARS PLP yeast: inactive

Results for COc1ccccc1CN(C(=O)CCl)C(C(=O)NC1CCCCC1)c1ccncc1 (stereo not drawn) ?
Pf growth 96h: inconclusive; Shiga inhibitor: inactive; NS1 inh: inactive; Cycloheximide cs: inactive; Pf growth 48h: inconclusive; SARS PLP yeast: inactive
